# Bioassay records from PubChem.
# Cruzain inh Det = inhibitors of Trypanosoma cruzi cruzain with detergent; P25779; purified cruzain, Z-FR-AMC fluorescence, 0.01% Triton; Potency, µM, for the others: max response, negative = inhibition, most hits filed as inhibitors; 200,000 tested, 0.43% active; AID 1478;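 also: plate controls were neutral wells for no effect and buffer without enzyme for full effect; nearly all actives have a fitted effect of over 40% in size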
# Target sequence (P25779 123-467 limits assumed): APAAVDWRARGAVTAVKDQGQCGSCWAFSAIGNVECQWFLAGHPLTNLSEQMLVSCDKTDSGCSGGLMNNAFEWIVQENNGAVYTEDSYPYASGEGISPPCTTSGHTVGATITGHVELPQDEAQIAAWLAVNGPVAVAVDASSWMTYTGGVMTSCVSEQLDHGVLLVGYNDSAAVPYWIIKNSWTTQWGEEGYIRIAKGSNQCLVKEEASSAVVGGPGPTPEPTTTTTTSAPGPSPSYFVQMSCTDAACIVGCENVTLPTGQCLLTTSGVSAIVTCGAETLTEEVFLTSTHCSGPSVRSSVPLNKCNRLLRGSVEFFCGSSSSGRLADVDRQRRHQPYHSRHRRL
#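 Sodium acetate buffer (100 mM, pH 5.5) containing 5 mM DTT and 0.01% Triton X-100 hosted 1.5 nM cruzain and test compound for 15 min at room temperature. Cleavage of 2 uM Z-FR-AMC was then tracked by fluorescence.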
# Cruzain noTriton = blocks cruzain activity in detergent-free assay; P25779; purified cruzain, Z-FR-AMC fluorescence, no detergent; Potency, µM, for the others: max response, negative = inhibition, actives largely listed as inhibitors; 200,000 tested, 2.3% active; AID 1476;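 also: plate controls were enzyme without inhibitor for no effect and buffer without enzyme for full effect; nearly all actives have a fitted effect of over 40% in size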
#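 Detergent-free condition (0.00005% Triton X-100) in acetate buffer pH 5.5 with DTT. 1.5 nM enzyme and compound were pre-mixed 15 min, then 2 uM Z-FR-AMC substrate added; reaction progress from fluorescence change between first and third reads (60 s).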
# * hit, by the source's call; ? = inconclusive. Shown are actives, neighbours in structure and some others; about 2.4% of the full set was active somewhere. Calls follow the shape of the dose curve; as a rule, active = well fitted curve in the direction sought with a large enough effect; inconclusive = small, poorly fitted or top-dose-only effect, or another doubt; inactive = no such curve, though single readings can be large; an effect the other way counts as inactive or inconclusive. Potency is read from the fitted curve at half-maximal effect.
SMILES,Cruzain inh Det,Cruzain noTriton
C#CCOCCOCCOCCNc1nc(N2CCN(C(=O)Cn3cc(CCCN=C(N)N)nn3)CC2)nc(N2CCN(C(=O)[C@H]([C@@H](C)CC)n3cc(CCCN=C(N)N)nn3)CC2)n1,25µM*,20µM*
CCCCNC(=O)CC1C(=O)N(Cc2ccccc2)C(C)c2nc3ccccc3n21 (configuration not stated),-23%,13µM*
COCC(=O)Nc1nnc(COc2ccc(Cl)cc2)s1,2%,?
O=C(Nc1ccc(N2CCN(C(=O)c3ccccc3)CC2)cc1)c1ccc(Br)o1,-5%,?
CCCOc1ccc(NC(=O)CC2C(=O)N(CC)C(=S)N2CCNC(C)=O)cc1 (configuration not stated),0%,17%
CCSc1nnc(NC(=O)C2CC2c2ccccc2)s1 (configuration not stated),-2%,?
Cc1ccc(-c2csc3ncnc(SCC(=O)c4ccc5c(c4)OCCO5)c23)cc1,4%,10µM*
Cc1cc(O)c(NC(=S)NC(=O)c2ccc(-c3ccc(Cl)cc3)o2)cc1C,5%,16µM*
CCCc1cc2c(cc1NS(=O)(=O)c1ccc(CCNC(C)=O)cc1)OCO2,-2%,13%
CCCOc1ccccc1NC(=O)CC1Nc2ccccc2NC1=O (configuration not stated),-4%,13µM*
CCN1CCN(c2nc3c(c(=O)[nH]c(=O)n3C)n2CCCSc2ncccn2)CC1,1%,-7%
O=C(CCCn1c(=O)c2cccn2c2ccc(F)cc21)NCc1ccc(Cl)cc1,0%,2%
O=C(Cc1ccccc1)NC(NC(=S)Nc1cc(Cl)ccc1Cl)C(Cl)(Cl)Cl (configuration not stated),3%,?
CN(C)S(=O)(=O)c1ccc(C(=O)Nc2nnc(SCc3ccccc3)s2)cc1,-3%,3.2µM*
Cc1ccccc1-c1nc(CS(=O)(=O)CC(=O)N(C)C2CCCCC2)c(C)o1,-5%,?
CC(C)c1ccccc1NC(=O)COc1ccc(C(=O)NCCc2ccccc2)cc1,0%,?
O=C(Cc1csc2nc(-c3ccc(F)cc3)cn12)NCc1ccccc1,-2%,-11%
CC(=O)N1CCN(c2ccccc2NC(=O)c2cc(Br)ccc2Cl)CC1,-2%,3%
Cc1cccc(NC(=O)C(C)OC(=O)c2ccccc2NS(=O)(=O)c2cc(C)c(C)c([N+](=O)[O-])c2)c1 (configuration not stated),-3%,?
CC(=O)C(N=Nc1ccccc1)(Sc1nnc(-c2ccccc2)n1-c1ccccc1)C(C)=O,1%,-25%
O=C(Nc1ccc(OCc2ccccc2)cc1)c1cccc([N+](=O)[O-])c1,-2%,-30%
COc1ccc(S(=O)(=O)N[C@@H](Cc2ccccc2)C(=O)N2CC[C@@]3(O)CCCC[C@H]3C2)cc1,4%,20%
COc1ccc(/C=N/Nc2ccc([N+](=O)[O-])cc2S(=O)(=O)N2CCN(C)CC2)cc1,-4%,2%
CC(=O)OCCCNc1cc(SCc2ccco2)c2nonc2c1[N+](=O)[O-],-21%,-17%
CCCCCc1c2c(cc(O)c1C(=O)O)OC(=O)c1c(cc(OC)cc1C(=O)CCCC)O2,-20%,29%
SMILES,Cruzain inh Det,Cruzain noTriton
Cc1ccc(-c2ccc(C(=O)NCc3ccc(Cl)cc3)o2)c2ccccc12,?,25µM*
Cc1cc(/C=C2\SC(=S)NC2=O)c(C)n1C1CC1,0%,16µM*
c1ccc(Cc2nnc3sc(Nc4ccccc4)nn23)cc1,1%,25µM*
COc1nc(N2CCCCCC2)nc(N2CCCCCC2)n1,-1%,-1%
CCOC(=O)c1cnc(SCC(=O)Nc2ccc(N3CCOCC3)cc2)nc1N,3%,-6%
Cc1ccc(C(=O)NCC(=O)OCC(=O)Nc2cc(C)c(C)cc2[N+](=O)[O-])cc1,8.9µM*,10µM*
CNc1nc(N/N=C/c2ccc([N+](=O)[O-])cc2)nc(Nc2ccccc2)n1,-11%,0%
Cc1cccc(C)c1OCC(=O)N/N=C/c1ccncc1,2%,11%
Cc1ccc(S(=O)(=O)c2c(Nc3ccccc3)sc(C(=O)c3ccc4c(c3)OCO4)c2N)cc1,-4%,7.9µM*
CCNc1ncc2ncc(=O)n(C[C@H]3CCCO3)c2n1,-15%,-14%
Cc1ccc2[nH]c(=O)c(CN(CCc3ccccc3)Cc3nnnn3CC3CCCO3)cc2c1 (configuration not stated),-7%,24%
Cc1cc(C)cc(-n2c(C)cc(/C=C3\C(=N)N4N=C(CC(C)C)SC4=NC3=O)c2C)c1,-7%,25µM*
CCOC(=O)Cn1c(=O)oc2cc(S(=O)(=O)Nc3ccccc3F)ccc21,2%,-10%
O=C(/C=C/c1ccco1)Nc1ccc2nn(-c3ccccc3)nc2c1,-6%,?
CCCCc1nn2c(=O)cc(COC(=O)c3ccccc3NC(=O)c3ccccc3OC)nc2s1,0%,-9%
O=C(Cn1cc(S(=O)(=O)N2CCN(c3ccccc3F)CC2)c2ccccc2c1=O)Nc1cccc(C(F)(F)F)c1,-2%,7.9µM*
Cc1ccc(S(=O)(=O)NC(=O)NCc2ccccc2)cc1,6%,11%
N#Cc1c(Sc2ncc(C(F)(F)F)cc2Cl)nsc1C/C=N\OCc1ccccc1Br,-15%,7.9µM*
COCCCn1c(=N)c(C(=O)NCC2CCCO2)cc2c(=O)n3ccccc3nc21 (configuration not stated),28µM*,?
COc1cccc(Nc2sc(C(=O)c3ccc4c(c3)OCO4)c(N)c2S(=O)(=O)c2ccccc2)c1,-1%,7.9µM*
CCc1ccc(N2C(=O)C(Cl)=C(N3CCOCC3)C2=O)cc1,-22%,-1%
CC(C)c1nnc(SCC(=O)NCc2ccc3c(c2)OCO3)n1C,3%,4%
Cc1cccc2c1CC(C)(C)N=C2C1=C(O)CC(C)(C)CC1=O,-1%,-2%
CCN(CC)CCCNC(=O)CSc1nc2nc(C)c(Cc3c(F)cccc3Cl)c(C)n2n1,2%,4%
Cc1cc(NC(=O)COC(=O)c2n[nH]c3ccccc23)no1,1%,2%
SMILES,Cruzain inh Det,Cruzain noTriton
CCc1cc(SC#N)cc(CC)c1NC(=O)CCl,-6%,-4%
CCCSC1=C(C#N)C(c2cccs2)C(C(=O)Nc2ccccc2)=C(C)N1 (configuration not stated),-12%,25µM*
Cc1ccc(Nc2nc(-c3sc(NC(=O)c4ccco4)nc3C)cs2)cc1,3%,-26%
Cc1ccc2oc(-c3cccc(NC(=S)NC(=O)c4cccs4)c3)nc2c1,0%,?
COc1ccc(/C=C/C(=O)c2ccc(Cl)cc2)c(OC)c1,-6%,1%
CC(C)[C@H](NC(=O)NC1CCCc2ccccc21)C(=O)O (some centres not stated),-5%,-4%
CCOc1ccc(-n2c(=O)c3sccc3n(CC(=O)NCc3ccco3)c2=O)cc1,-1%,-14%
CCOc1ccc2nc(NC3=NC(c4ccc(OC)cc4)CC(=O)N3)nc(C)c2c1 (configuration not stated),8.9µM*,?
COc1ccc2[nH]c(=O)c(CN(CCO)C(=O)NCc3ccccc3)cc2c1,9%,-8%
Cc1cccc(OCC(=O)N(Cc2sccc2C)C2CCS(=O)(=O)C2)c1 (configuration not stated),-2%,11%
CCOC(=O)c1c(-c2ccccc2)oc2ccc(NS(=O)(=O)c3ccc(C)cc3)cc12,0%,?
O=C(Nc1cc([N+](=O)[O-])ccc1Cl)C(Sc1ccccc1)c1ccccc1 (configuration not stated),-4%,2%
O=C(CNC(=O)c1ccc([N+](=O)[O-])cc1)N/N=C\c1ccc(OC(=O)c2ccccc2)cc1,-10%,7.9µM*
